Test in all cases: NCI-60 one-dose screen, 48 h (100 = growth as untreated, 0 = no growth, -100 = all killed)
The subject of one assay is SK-MEL-2 melanoma. The settings on record: 10 µM unless noted.
Another assay has as its system EKVX NSCLC. The settings on record: 10 µM unless noted.
Another assay relates to SN12C renal. The settings on record: 10 µM unless noted.
The subject of the next assay is UO-31 renal. The settings on record: 10 µM unless noted.
The next assay concerns TK-10 renal. The settings on record: 10 µM unless noted.
For another assay, the system named is ACHN renal. The settings on record: 10 µM unless noted.
A further assay relates to CAKI-1 renal. The settings on record: 10 µM unless noted.
The test system of the next assay is MOLT-4 leukemia. The settings on record: 10 µM unless noted.
Another assay concerns SR leukemia. The settings on record: 10 µM unless noted.
A further assay has as its system RPMI-8226 leukemia. The settings on record: 10 µM unless noted.
A further assay deals with OVCAR-8 ovarian. The settings on record: 10 µM unless noted.
The next assay concerns OVCAR-5 ovarian. The settings on record: 10 µM unless noted.
The next assay deals with OVCAR-4 ovarian. The settings on record: 10 µM.
The test system of another assay is SK-OV-3 ovarian. The settings on record: 10 µM unless noted.
The test system of the next assay is IGROV1 ovarian. The settings on record: 10 µM unless noted.
For another assay, the system named is OVCAR-3 ovarian. The settings on record: 10 µM unless noted.
In a further assay the test system is HS 578T breast. The settings on record: 10 µM unless noted.
The subject of the next assay is NCI/ADR-RES ovarian. The settings on record: 10 µM unless noted.
The next assay relates to CCRF-CEM leukemia. The settings on record: 10 µM unless noted.
The next assay relates to A498 renal. The settings on record: 10 µM unless noted.

Each structure is given as a SMILES string. This is part of a sample that, as a whole, favours compounds with a hit. Of some 83,000 tested, about 20% had one in any assay.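 How to read the values: 0–100, growth inhibition (40 = 60% inhibited); 0, no net growth; -100 to 0, cell death (-40 = 40% of starting cells died; -100 = all dead).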 Unmarked numbers belong to inactive results. The source made the active and inactive calls. The calls were made as follows: active = growth percent below 10; inactive = the rest.

As for `Cc1ccc(S(=O)(=O)NCCCNc2nccc(-c3c(-c4cccc(F)c4)nc4occn34)n2)cc1`, the growth with SK-MEL-2 melanoma was 87.8%; in the assay with EKVX NSCLC, 78.7%; with SN12C renal, 70.1%; with UO-31 renal it was 43.6%; with TK-10 renal, 79.8%; in the assay on ACHN renal, 80.9%. Further, the growth is 53.4% with CAKI-1 renal; 27% with MOLT-4 leukemia; 87.9% in the assay on SR leukemia; 54.8% in the assay with RPMI-8226 leukemia; 65% in the assay with OVCAR-8 ovarian; 96.5% with OVCAR-5 ovarian. The growth was 73.4% in the assay on OVCAR-4 ovarian; 68.3% with SK-OV-3 ovarian; 48.1% with IGROV1 ovarian; 89.7% in the assay on OVCAR-3 ovarian; 68% in the assay with HS 578T breast; 85% in the assay with NCI/ADR-RES ovarian.

Turning to `CC1(C)NCCC[C@]2(C)[C@H]3C=CC4=C5C[C@](C)(CO)CC[C@]5(C)CC[C@@]4(C)[C@]3(C)CC[C@@H]12`, the growth was -84.9% [100 µM] (active) with SK-MEL-2 melanoma; -87.1% [100 µM] (active) in the assay with EKVX NSCLC; -94% [100 µM] (active) with SN12C renal; -98.1% [100 µM] (active) in the assay with UO-31 renal; -78.3% [100 µM] (active) in the assay with TK-10 renal; -95.4% [100 µM] (active) with ACHN renal. Moreover, the growth was -96.5% [100 µM] (active) with CAKI-1 renal; -44.1% [100 µM] (active) with CCRF-CEM leukemia; -56.7% [100 µM] (active) in the assay with MOLT-4 leukemia; -5.08% [100 µM] (active) with SR leukemia; -43.8% [100 µM] (active) with RPMI-8226 leukemia; -57.8% [100 µM] (active) with OVCAR-8 ovarian. Further, the growth in the assay with OVCAR-5 ovarian is -98.7% [100 µM] (active); with SK-OV-3 ovarian, -80.1% [100 µM] (active); in the assay with IGROV1 ovarian it was -84.5% [100 µM] (active); in the assay on OVCAR-3 ovarian, -78.8% [100 µM] (active); in the assay on HS 578T breast it was -46.8% [100 µM] (active); in the assay with NCI/ADR-RES ovarian it was -86.4% [100 µM] (active).

For the compound `CC(C)[C@H]1COC(=O)N1[C@@H]1C(=O)N([C@@H](CCC(=O)N2CCN(C3CCCC3)CC2)C(=O)N[C@@H]2CCCc3ccccc32)[C@@H]1/C=C/c1cccc(Cl)c1`, the growth with SK-MEL-2 melanoma was 60%; with EKVX NSCLC, 58.8%; in the assay on SN12C renal it was 59.6%; in the assay on UO-31 renal, 43.5%; in the assay on TK-10 renal, 54.2%; with ACHN renal, 57.8%. The growth in the assay on A498 renal is 27.9%; with CCRF-CEM leukemia it was 42%; with MOLT-4 leukemia, 24.1%; in the assay on SR leukemia, 19.2%; with RPMI-8226 leukemia, 22.2%; with OVCAR-8 ovarian, 74.5%. The growth is 105% with OVCAR-5 ovarian; 88.1% in the assay with SK-OV-3 ovarian; 48.4% in the assay with IGROV1 ovarian; 69% with OVCAR-3 ovarian; 64.3% in the assay with HS 578T breast; 64.1% with NCI/ADR-RES ovarian.

Take `O=C(CCNCc1ccccc1)c1ccccc1`: the growth is 108% with SK-MEL-2 melanoma; 104% in the assay on EKVX NSCLC; 109% with SN12C renal; 95.9% with UO-31 renal; 113% in the assay on TK-10 renal; 107% in the assay on ACHN renal. In addition, the growth with A498 renal is 112%; in the assay on CCRF-CEM leukemia, 116%; in the assay with MOLT-4 leukemia, 109%; with SR leukemia, 109%; with RPMI-8226 leukemia it was 105%; in the assay on OVCAR-8 ovarian it was 112%. Moreover, the growth in the assay with OVCAR-5 ovarian is 103%; in the assay with OVCAR-4 ovarian, 119%; in the assay with SK-OV-3 ovarian, 109%; in the assay on IGROV1 ovarian, 114%; in the assay with OVCAR-3 ovarian, 102%; with HS 578T breast, 110%. In the assay with NCI/ADR-RES ovarian, the growth is 105%.

For `c1cc2ccc1CNCCN1CCNCc3ccc(cc3)Oc3ccc(cc3)CNCCN(CCNCc3ccc(cc3)O2)CCNCc2ccc(cc2)Oc2ccc(cc2)CNCC1`, the growth was -94.5% (active) with SK-MEL-2 melanoma; 15.2% in the assay on EKVX NSCLC; -80.5% (active) with SN12C renal; 85.3% with UO-31 renal; 29.4% with TK-10 renal; 84.4% in the assay with ACHN renal. Moreover, the growth is 48% with A498 renal; -17.4% (active) in the assay on CCRF-CEM leukemia; -45.4% (active) in the assay with MOLT-4 leukemia; -40.1% (active) in the assay with SR leukemia; -49% (active) in the assay with RPMI-8226 leukemia; -7.54% (active) in the assay with OVCAR-8 ovarian. Also, the growth in the assay on OVCAR-5 ovarian is -55.1% (active); in the assay with OVCAR-4 ovarian, -77.6% (active); in the assay with IGROV1 ovarian, -64.3% (active); in the assay with OVCAR-3 ovarian it was -94.6% (active); in the assay with HS 578T breast, -48.7% (active); in the assay on NCI/ADR-RES ovarian, 103%.

Take `CCN(CC)c1ccc(/C=C/c2ccc3cc(C)ccc3[n+]2CC)cc1`: the growth is -32.3% (active) with SK-MEL-2 melanoma; 11.8% with EKVX NSCLC; 14.2% in the assay on SN12C renal; 5.46% (active) in the assay with UO-31 renal; -4.22% (active) with TK-10 renal; 0.905% (active) in the assay with ACHN renal. In addition, the growth was 5.43% (active) in the assay on A498 renal; 6.14% (active) in the assay with CCRF-CEM leukemia; -15.3% (active) in the assay with MOLT-4 leukemia; -17.6% (active) in the assay with SR leukemia; -8.91% (active) with RPMI-8226 leukemia; 2.3% (active) in the assay on OVCAR-8 ovarian. The growth in the assay with OVCAR-5 ovarian was 26.8%; with OVCAR-4 ovarian it was 21.2%; with SK-OV-3 ovarian it was -11.6% (active); in the assay with IGROV1 ovarian, 26.5%; with OVCAR-3 ovarian it was 14.9%; in the assay with HS 578T breast, 46.5%.

In the case of `C=C(C)[C@@H]1CC[C@]2(C(=O)NCCNCCNC(=O)OC(C)(C)C)CC[C@]3(C)[C@H](CC[C@@H]4[C@@]5(C)CCC(=O)C(C)(C)[C@@H]5CC[C@]43C)[C@@H]12`, the growth in the assay with SK-MEL-2 melanoma is 41.7% [100 µM]; with EKVX NSCLC, 53.5% [100 µM]; with SN12C renal, 39.9% [100 µM]; in the assay on UO-31 renal, 17.4% [100 µM]; with TK-10 renal it was 54% [100 µM]; in the assay on ACHN renal, 23.5% [100 µM]. In addition, the growth with A498 renal is 58.7% [100 µM]; with MOLT-4 leukemia it was 11.7% [100 µM]; in the assay with SR leukemia, 52.4% [100 µM]; in the assay on RPMI-8226 leukemia, 22.2% [100 µM]; in the assay with OVCAR-8 ovarian, 44.4% [100 µM]; with OVCAR-5 ovarian it was 60.4% [100 µM]. For the same compound, the growth with SK-OV-3 ovarian was 49.8% [100 µM]; in the assay on IGROV1 ovarian it was 34.7% [100 µM]; with OVCAR-3 ovarian it was 32.3% [100 µM]; with HS 578T breast, 37.8% [100 µM]; in the assay on NCI/ADR-RES ovarian, 52.2% [100 µM].

On to `O=C(Nc1cc(F)cc2cccnc12)c1cnc(N2CCNCC2)cn1`, for which the growth was 104% with SK-MEL-2 melanoma; 82.7% with EKVX NSCLC; 75% with SN12C renal; 29% with UO-31 renal; 66.6% in the assay with TK-10 renal; 28.4% with ACHN renal. Besides, the growth in the assay with A498 renal was 88.7%; in the assay on CCRF-CEM leukemia, 26.3%; in the assay on MOLT-4 leukemia it was 24.5%; in the assay with SR leukemia it was 29.5%; with RPMI-8226 leukemia it was 93.1%; in the assay on OVCAR-8 ovarian, 72.4%. Besides, the growth in the assay on OVCAR-5 ovarian was 83.4%; in the assay on OVCAR-4 ovarian, 11.2%; with SK-OV-3 ovarian, 100%; in the assay with IGROV1 ovarian, 43.5%; with OVCAR-3 ovarian, 6.04% (active); with HS 578T breast, 82.2%. The growth in the assay on NCI/ADR-RES ovarian was 87.6%.

Values taken from PubChem BioAssay (NCI).
